For 52 compounds, activity change (PNC), negative = inhibition results are on record in PubChem BioAssay AID2417 (National Center for Advancing Translational Sciences (NCATS), 2010).

Among all 140,000 compounds or so, about 4,300 (3.1%) were called active. Another 21% or so got no clear call; they are omitted. The full list was thinned out, with actives kept by preference. A number with no mark means an inactive call.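 The calls were made as follows: active = readout at or below -70, meaning at least 70% loss of cells showing the perinucleolar compartment, a nuclear body marking cancer cells; inconclusive = readout between -30 and a set limit; inactive = the rest.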

The experiment in a line: High Content Assay for Compounds that inhibit the Assembly of the Perinucleolar Compartment.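 Also: plate controls were DMSO wells for no effect and camptothecin positive control wells for full effect.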 As to conditions: PC3M PTB-GFP, PNC prevalence imaging, 16 h; at 10 µM; active compounds read low. Put shortly: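 PC3M cells stably expressing PTB-GFP, 750–1000 cells/well, treated 16 h at 37 °C with compound (23 nl of library stock), in duplicate. After paraformaldehyde fixation and Hoechst stain, imaged at 20x; PNC prevalence scored by image analysis.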
As to `Cc1cccc2cc(C#N)c(N3CCCC3)nc12`, the activity change (PNC), negative = inhibition was -8.64%. The same measure for `COc1ccc(NC(=O)Nc2ccc3nsnc3c2)cc1`: -27.5%; for `COc1ccc(NC(=S)NCC2CCN(c3ccc(OC)cc3)C2)cc1` (configuration not stated): -116% (active); for `CC(=O)Nc1ccc(S(=O)(=O)NCC(=O)OCc2cc(=O)oc3ccc4ccccc4c23)cc1`: -24.6%. `Cc1ccc(N2CCN(c3ccc(C)cc3)C2c2ccccn2)cc1`: the activity change (PNC), negative = inhibition was -81.6% (active). Take `Cc1[nH]c2ccccc2c1C(=O)CSCC(=O)O`: the activity change (PNC), negative = inhibition is -15.7%. As for `FC(F)(F)c1cccc(-c2cc3ccccc3nc2N2CCCC2)c1`, the activity change (PNC), negative = inhibition was -94.9% (active). The figure for `COc1cc(C2C(C(=O)Nc3ccccc3OC)=C(C)Nc3ncnn32)ccc1O` (configuration not stated) is 17.6%; for `Cc1cccc(NC(=O)CN2C(=O)CNC2=O)c1` it is 48.7%. The same measure for `CC(Sc1nnc2c(n1)C1CCC2(C)C1(C)C)C(=O)Nc1ccccc1` (configuration not stated): 11.5%; for `CC(=O)c1ccc(NC(=O)N[C@@H](Cc2ccccc2)C(=O)O)cc1`: 64.7%; for `N/C(=N\OS(=O)(=O)c1cccc([N+](=O)[O-])c1)c1ccncc1`: -108% (active). For the compound `Cc1ccccc1OCC(=O)Nc1nc(C)c(C(=O)N(C)C)s1`, the activity change (PNC), negative = inhibition is -15.1%. The figure for `Cc1cc(NC(=O)Nc2ccccc2)n(-c2ccccc2)n1` is 15.1%; for `CCOC(=O)C(C)Sc1nnc(CSc2nc3nc(C)cc(C)n3n2)o1` (configuration not stated) it is -12%; for `O=C(CCc1nc2ccccc2c(=O)[nH]1)OCC(=O)c1cccc(Cl)c1` it is 9.28%. The figure for `Cc1ccc(C)c(NC(=O)CSc2nc3c(oc4ccccc43)c(=O)n2-c2ccccc2)c1` is -5.79%.

As for `O=C(Nc1ccc(N2C(=O)c3cccc4cccc(c34)C2=O)cc1)c1ccc(N2CCCCC2)c([N+](=O)[O-])c1`, the activity change (PNC), negative = inhibition was 12%.

For `OC(COCC1COc2ccccc2O1)CN1CCN(c2ccc(F)cc2)CC1` (configuration not stated), the activity change (PNC), negative = inhibition is -2.15%. On to `CCC(=O)NCCc1nc2ccccc2n1CC`, for which the activity change (PNC), negative = inhibition was 14%.

For the compound `CCc1nnc(NC(=O)/C=C/c2ccc(C)o2)s1`, the activity change (PNC), negative = inhibition is 43.5%. The figure for `Cc1ccc(-n2c(SCC(=O)Nc3ncc(Cl)cc3Cl)nc3ccccc32)cc1` is -115% (active); for `CCCC(=O)Nc1ccc(C(=O)N/N=C/c2ccc[nH]2)cc1` it is -29.4%.

Consider `COc1ccc(CC(=O)Nc2c3c(nn2-c2cccc(Cl)c2)CS(=O)C3)cc1` (configuration not stated), for which the activity change (PNC), negative = inhibition was -119% (active). The figure for `COc1ccccc1/C=N\Nc1cc(C)nc(-n2nc(C)cc2C)n1` is -20.8%; for `CCCCN(C)c1ccc([N+](=O)[O-])cc1` it is 22.3%. Consider `O=C(NCc1cccs1)C(=O)NCC1OCCCN1S(=O)(=O)c1ccc(F)cc1` (configuration not stated), for which the activity change (PNC), negative = inhibition is 17.8%. For the compound `Cc1cc(NC(=O)COC(=O)COc2ccc(Cl)cc2C)c([N+](=O)[O-])cc1C`, the activity change (PNC), negative = inhibition was -20.6%.

Turning to `COc1cc(OC)cc(C(=O)NCC(=O)OCc2csc(-c3ccccc3)n2)c1`, the activity change (PNC), negative = inhibition is 0.666%. The same measure for `O=C(NC1CCN(C(=S)NCc2ccco2)CC1)c1ccc(F)cc1`: -100% (active); for `COc1ccc(C2CC(=O)Nc3cc(C)c(C)cc32)c(OC)c1OC` (configuration not stated): -26.4%. With `O=C(Oc1cccc(N2C(=O)C3C4c5ccccc5C(c5ccccc54)C3C2=O)c1)c1ccco1` (configuration not stated), the activity change (PNC), negative = inhibition was -97.3% (active). The same measure for `c1ccc2[nH]c(NCCN3CCOCC3)nc2c1`: -1.68%; for `Cc1cc(=O)[nH]c(SCc2cc(Cl)ccc2OC(F)F)n1`: 4.54%; for `CC(C)=C(NC(=O)c1ccccc1)C(=O)N/N=C(\C)c1ccccc1O`: 6.63%. The figure for `Cc1ccc(OCc2nnc(NC(=O)OCC(C)C)s2)cc1` is 26.9%.

For the compound `CC(=O)NNC1=Nc2ccccc2N(C)C(C)C1` (configuration not stated), the activity change (PNC), negative = inhibition is 41.2%. The figure for `O=C(CCc1ccc(S(=O)(=O)N2CCOCC2)cc1)NN=C1CCCCCCC1` is -25.6%; for `CCOC(=O)c1c(C)n(C)c2ccc(OC)c(NS(=O)(=O)CC)c12` it is -8.82%; for `CCCC(NC(=O)c1ccco1)c1nc2ccccc2[nH]1` (configuration not stated) it is 16.4%.

As to `Cc1cccc(N2CCN(C(=O)/C=C/c3ccco3)CC2)c1C`, the activity change (PNC), negative = inhibition is 16.7%. For `COc1cccc(N2C(=O)CC(N3CCN(S(=O)(=O)c4ccccc4)CC3)C2=O)c1` (configuration not stated), the activity change (PNC), negative = inhibition was -19.9%. Take `CC1(C)C2CC=C(/C=N/NC(=O)c3ccc(Cl)cc3)C1C2` (configuration not stated): the activity change (PNC), negative = inhibition is 14.2%. For `C=C(C)CNC(=S)/N=c1\scc(C)n1CC`, the activity change (PNC), negative = inhibition was -100% (active). The figure for `OCCCN1c2ccccc2Nc2nnc(-c3ccccc3)cc21` is -15.1%; for `Cc1nc2scc(-c3cccs3)c2c(=O)n1N` it is 38.3%; for `COc1cc2c(cc1OC)C(=O)NCC(C)(C)O2` it is 47.7%. In the case of `O=C(CN1C2=NCCN2c2ccccc21)c1cccs1`, the activity change (PNC), negative = inhibition was -2.86%.

As for `COc1ccc(N2CCN(C3CC(=O)N(c4ccc5c(c4)OCCO5)C3=O)CC2)cc1` (configuration not stated), the activity change (PNC), negative = inhibition is -84.9% (active). For the compound `COc1ccc(-c2nc(-c3ccccc3)no2)c(OC)c1`, the activity change (PNC), negative = inhibition is -102% (active). With `COc1ccccc1NC(=O)CCCc1c[nH]c2ccccc12`, the activity change (PNC), negative = inhibition was -4.48%.

Take `Cc1ccc(C(C)NC(=O)Cn2nc(C)c([N+](=O)[O-])c2C)cc1` (configuration not stated): the activity change (PNC), negative = inhibition was 1.18%.
